# Pf growth 96h = inhibits malaria parasite growth, 96 h; P. falciparum luciferase reporter growth, 96 h; Potency, µM (doses to about 28.7 µM), for inactives: at the highest dose activity change, negative = inhibition, actives largely listed as inhibitors; hit rate 6.9% among 320,000; AID 504834; further: potency means the concentration at half of the fitted maximal effect; on the % scale 0 is the no-effect control and ±100 the full control effect
#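 Delayed-death screen, second-generation endpoint: infected erythrocytes, 2% hematocrit, 0.05% parasitemia final; 96 hours at 37 C, 5% CO2; luciferase detection reagent; luminescence decrease equals reduced growth.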
# Shiga inhibitor = blocks Shiga toxin action in Vero cells; Vero cells, Shiga toxin protein synthesis inhibition reporter; inhibition, % at 38.7 µM; hit rate 9.2% among 290,000; in the data active means inhibition mostly above about 28%, no sharp cut-off; inactive means mostly below about 43%; further: 0% is about no effect
# Cycloheximide cs = counter-screen for Shiga toxin inhibitors: cycloheximide protein synthesis inhibition; cell reporter, cycloheximide protein synthesis inhibition counterscreen; max response, %; hit rate 12% among 300,000; in the data active means max response mostly above about 13%, no sharp cut-off; inactive means mostly below about 14%; further: read at 38.3 µM for the half of the compounds with a filed dose; 0% is about no effect
# Pf growth 48h = P. falciparum growth inhibition at 48 hours (one generation) | P. falciparum luciferase growth in erythrocytes, 48 h | Potency, µM (doses to about 28.7 µM), without a hit: top-dose activity change, negative = inhibition, usual class: inhibitors | hit rate 5.9% among 310,000 | AID 504832; further: potency means the concentration at half of the fitted maximal effect; on the % scale 0 is the no-effect control and ±100 the full control effect
#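 Parasite viability was followed by luminescence of a genomically integrated firefly luciferase. Cultures held 0.1% parasitemia at 2% hematocrit (final), incubated under 5% CO2 at 37 C.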
# Numbers without * were called inactive; i = inactive; ? = inconclusive; nt = not tested or not shown; [ ] = remark or other dose. Compounds with a hit are over-represented: about 21% of the library has one in this group of screens. Unless noted, the call rests on the fitted dose curve; in most records, active means well fitted inhibition curve with a large enough effect; inconclusive means small, poorly fitted or top-dose-only effect, or another doubt; inactive means no such curve, though single readings can be large or run the other way.
SMILES,Pf growth 96h,Shiga inhibitor,Cycloheximide cs,Pf growth 48h
N#C/C(=C/c1cccs1)c1ccccn1,75.3%,72.5*,34.9*,98.2%
CC(=O)OCC(=O)[C@@]1(O)CCC2C3CCC4=CC(=O)CC[C@]4(C)C3=CC[C@@]21C (stereo partly drawn),-29.4%,nt,nt,5.0%
Cc1cc(Nc2cccc(Cl)c2)c2ccccc2n1,8.0%,-6.3,0.7,?
Cc1ccc(NC(=O)CCSc2nnc(C)o2)cc1,-3.5%,2.7,6.1,0.0%
O=C(COC(=O)C1=COCCO1)NC1CCCCC1,51.2%,nt,nt,53.4%
O=[N+]([O-])c1cccc(/C=N/n2cnnc2)c1O,250.4%,-12.7,3.8,17.3%
O=C(Nc1ccc(Nc2ccccc2)cc1)C(Cl)(Cl)Cl,?,49.0*,26.7*,?
CC1(C)CC(=O)c2c(nn(-c3ccccc3)c2-c2ccncc2)C1,-12.7%,-7.4,-3.6,-24.2%
CN(C)c1cccc(NC(=O)CCc2ccccc2)c1,nt,67.7*,18.0*,28.3%
Cc1cccc(NC(=S)Nc2cccc(C)n2)n1,13.1µM*,20.6,14.7,?
CCOc1ccccc1N1CC(C(=O)N2CCOCC2)CC1=O (stereo not drawn),-13.7%,-6.5,6.5,6.6%
Oc1cc2c(cc1O)C1c3ccc(O)c(O)c3OCC1(O)C2 (stereo not drawn),2.62µM*,-15.5,-1.0,?
COc1ccccc1N1CCN(C2CCCN(Cc3ccccc3OCCO)C2)CC1 (stereo not drawn),1.65µM*,-14.2,-0.3,?
CC(=O)c1cccc(NC(=O)NCc2ccccn2)c1,nt,49.8*,30.8*,132.4%
COc1cc(C(C)=O)ccc1OCC(O)CNCC(O)c1ccccc1 (stereo not drawn),-7.9%,-5.2,2.8,nt
O=C(OCc1nc2ccccc2s1)C1CCN(S(=O)(=O)c2cccs2)CC1,14.9%,97.5*,34.9*,102.2%
COc1ccc(NC(=O)Nc2ccon2)cc1OC,0.1%,-7.7,-2.8,-4.8%
CCCCC(=O)Nc1nnc(-c2ccc(OC)cc2)s1,25.7%,35.0*,22.7,80.9%
CCN(C(=O)/C=C/c1ccc2c(c1)OCO2)c1ccccc1,6.8%,42.8*,21.2*,70.7%
O=C(Cc1ccccc1)NCc1ccc2c(c1)OCO2,10.4µM*,117.6*,58.7*,nt
O=C(O)/C=C/C(=O)N1CCN(c2cccc(Cl)c2)CC1,13.4%,-8.0,-2.2,-13.6%
CC(=O)c1cccc(NC(=O)C2CCN(S(=O)(=O)c3ccccc3)CC2)c1,nt,3.7,-1.9,-6.4%
COc1ccc(-n2ncc3c(NCCCN4CCOCC4)ncnc32)cc1,-9.4%,83.4*,40.9*,134.3%
O=C1/C(=C/c2ccco2)SC(=S)N1CC1CCCO1 (stereo not drawn),16.0%,63.3*,26.4*,-3.1%
CC(C)c1ccc(-c2nnn(CC(=O)N3CCCCC3)n2)cc1,7.4%,nt,8.9,4.1%
SMILES,Pf growth 96h,Shiga inhibitor,Cycloheximide cs,Pf growth 48h
O=C(Nc1ccc(CN2CCOCC2)cc1)c1ccc(Br)cc1,23.5%,31.4,17.3*,35.6%
O=C(CN(Cc1ccc(F)cc1)C(=O)CCC(=O)Nc1nccs1)NCc1ccc(F)cc1,15.8%,-2.0,0.5,-18.4%
COc1ccccc1N/C=C1/Sc2cc(Cl)ccc2NC1=O,-32.5%[1.15 µM],-6.6,-1.9,1.3%
Cc1ccc(N(C)C(=O)N2CCN(c3ccccn3)CC2)cc1,-21.8%,14.4,-1.8,-0.1%
Cc1cnc(NC(=O)c2ccncc2)s1,0.0%,36.1*,17.5*,22.8%
COc1ccccc1C/C(N)=N/OC(=O)c1cccs1,19.2%,39.9,18.3*,13.0%
Cc1ccc(Nc2ccc(-n3ccnc3)nn2)cc1C,10.4µM*,2.4,22.4*,?
O=C(COc1ccc2ccccc2c1)N[C@@H](C(=O)O)c1ccc(O)cc1,19.7%,-5.5,-0.7,28.7%
O=C(NCCc1ccccc1)C1CC(=O)N(CCc2ccccc2)C1 (stereo not drawn),?,9.6,9.6,30.5%
Cc1oc(S(=O)(=O)N2CCCC2)cc1C(=O)Nc1ccccc1,7.3%,3.5,-1.6,-2.4%
Cc1ccc(Nc2nc(N)nc(COC(=O)C3=COCCO3)n2)cc1,127.9%,nt,nt,329.0%
COc1ccc(NC(=O)CCSc2nc(C)cs2)cc1,-3.0%,130.9*,31.7*,84.4%
COC(=O)c1c(C)oc(C)c1S(=O)(=O)N(Cc1ccccc1)C(C)C,-25.3%,3.9,0.6,?
Cc1nonc1CN(C)C(=O)CC1C(=O)NCCN1Cc1cccc(C(F)(F)F)c1 (stereo not drawn),10.4µM*,-3.5,-1.9,36.1%
O=C(NC1CCCCC1)c1cc(-c2ccc(F)cc2)on1,-27.2%,36.5,11.9*,75.0%
Cc1ccc(NC(=O)c2ccc(NCc3ccc(F)cc3)nc2)cc1,?,-3.0,-3.3,18.8%
O=C(c1ccc(COc2ccccc2Cl)o1)N1CCOCC1,-19.9%,10.6,-3.1,17.1%
CCN1CCN(C(=O)Cc2ccc(C)cc2)CC1,13.8%,41.9,21.9*,16.1%
CCC(=O)n1nc(-c2ccccc2)nc1SCC(=O)Nc1ccc(C)cc1,?,-12.9,9.1,46.9%
COc1cc(OC)cc(-c2nnc3n2N=C(c2ccc(OC)cc2OC)CS3)c1,nt,-7.2,1.3,nt
COc1ccc(-c2c(C)[nH]n3c(=O)c(Cc4ccccc4)c(C)nc23)cc1,48.9%,8.0,1.3,?
COc1ccccc1OCC(=O)Nc1sc2c(c1C(=O)NCC1CCCO1)CCC2 (stereo not drawn),10.4µM*,6.6,-1.7,13.1µM*
Cc1ccccc1N(C(=O)c1snc(C(N)=O)c1N)C(C(=O)NCC1CCCO1)c1ccc(F)cc1 (stereo not drawn),1.2%,-16.1,7.4,?
CC(=O)C(C(C)=O)c1c(Cl)c(O)c(O)c2c(C(=O)c3ccccc3)coc12,2.62µM*,3.2,11.2,nt
C=CCNC(=S)Nc1ccc2nc(C)c(C)nc2c1,55.1%,61.4,27.2*,62.7%

# High-throughput results: PubChem BioAssay, National Center for Advancing Translational Sciences (NCATS)
